Hits are enriched below; roughly 3.1% of the tested compounds scored in any of these assays.
MLL AF4-AF9 inh – inhibitors of AF4 peptide binding to AF9, primary screen, biochemical, AlphaScreen, biotin-AF4 peptide, FLAG-AF9, single point; Protein AF-9 (Homo sapiens), P42568; inhibition, % at 10 µM; 0.47% of 350,000 active;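 active = every replicate reaching a set inhibition limit, whatever the replicate mean, cut at about 25% in these data; inconclusive = mean inhibition reaches that limit but some replicates miss it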;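 also: 0% = plate neutral control median and 100% = total signal loss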
Target sequence (P42568 whole entry, looked up): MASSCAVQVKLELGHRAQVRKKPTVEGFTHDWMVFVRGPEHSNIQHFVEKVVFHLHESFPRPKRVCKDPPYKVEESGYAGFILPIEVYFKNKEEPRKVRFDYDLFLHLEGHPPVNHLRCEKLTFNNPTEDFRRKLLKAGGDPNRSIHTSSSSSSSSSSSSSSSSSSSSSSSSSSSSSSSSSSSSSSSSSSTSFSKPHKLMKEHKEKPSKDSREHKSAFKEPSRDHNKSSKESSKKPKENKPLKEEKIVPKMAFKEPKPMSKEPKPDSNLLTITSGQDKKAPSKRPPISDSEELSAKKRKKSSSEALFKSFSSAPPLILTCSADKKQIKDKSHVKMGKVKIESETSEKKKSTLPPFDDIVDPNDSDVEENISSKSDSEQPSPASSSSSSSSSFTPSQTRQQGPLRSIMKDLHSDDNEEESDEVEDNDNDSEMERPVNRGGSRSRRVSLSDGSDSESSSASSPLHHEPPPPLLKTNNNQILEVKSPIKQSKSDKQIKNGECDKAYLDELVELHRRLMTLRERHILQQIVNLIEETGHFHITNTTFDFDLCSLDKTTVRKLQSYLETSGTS
RAD54 inh – inhibitors of human RAD54 branch migration, primary screen, biochemical, fluorescence, single point; DNA repair and recombination protein RAD54-like (Homo sapiens), Q92698; RAD54 Holliday junction branch migration, FAM/BHQ fluorescence; inhibition, % at 10.4 µM; 0.14% of 360,000 active;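 active = mean normalized replicate activity at least 40 and at least half of replicates scoring 40 or more; inconclusive = only one of the two criteria met; inactive = mean below 40 and under half of replicates reaching 40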;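 also: 0% = median of neutral control wells and 100% = median of positive control wells; inhibitors cause a drop in the FAM fluorescence signal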
GSIS activator – GLuc luminescence reporter in INS-1E cells, primary screen for activators of glucose-dependent secretion of insulin. 0.61% of 370,000 active. AID 743287, 2014. INS-1E GLuc reporter insulin secretion, 2-3 h. activation, % at 16.6 µM;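 active = lowest replicate activation of at least 40%, so every replicate reaches that level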;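 also: 0% = median of neutral control wells and 100% = median of IBMX positive control wells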
DENV2 CPE rescue – inhibitors of DENV2 cytopathic effect, primary screen, cell-based, plate reader, single concentration | CPE inhibition, % at 9.99 µM | AID 651640, 2012 | DENV2-infected cells, cytopathic effect rescue | 1.7% of 350,000 active; in the data active = CPE inhibition above about 20%, passing the limit was not always enough; inconclusive = no clear call, values can overlap the other calls; tested in BHK-21 cells;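 also: 0% = median of neutral control wells and 100% = median of positive control wells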
RAD52 anneal inh – RAD52 DNA annealing inhibitors, primary screen, biochemical, FRET, single point, set 2; inhibition, % at 18.7 µM; recombinant RAD52 DNA annealing, FRET fluorescence; DNA repair protein RAD52 homolog (Homo sapiens), P43351; 0.46% of 360,000 active; AID 651710, 2012;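 active = every replicate showing at least 50% inhibition; inconclusive = mean inhibition at least 50% but not in every replicate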
dFosB activator – activators of delta FosB homodimer, primary screen, biochemical, fluorescence polarization, TAMRA-CDK5 oligo, single point. purified delta FosB; percent of positive-control signal above neutral wells. Protein FosB (Mus musculus), P13346. 0.99% of 340,000 active. activation, % at 25 µM. AID 493131, 2011;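 active = mean activation above about 17%, with every replicate also reaching it, limit read from the data, passing the limit was not always enough; inconclusive = only one of the two conditions met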
Active calls of the source: *; ! = not confirmed by another sample.

For CCN(CC)c1ccc(NC(=O)CN(C)Cc2cccs2)cc1 the results were MLL AF4-AF9 inh 27*, RAD54 inh -4, GSIS activator 5, DENV2 CPE rescue 1, RAD52 anneal inh -3 and dFosB activator -4.
Screening COc1ccc(S(=O)(=O)N(C)C[C@H]2OCCCC[C@H](C)Oc3ccc(NS(C)(=O)=O)cc3C(=O)N([C@H](C)CO)C[C@@H]2C)cc1 returned MLL AF4-AF9 inh 2, RAD54 inh -1, GSIS activator 7, DENV2 CPE rescue 20* and RAD52 anneal inh -4.
For CCOc1ncccc1C(=O)OCC(=O)c1ccc[nH]1 the results were RAD54 inh 1 and dFosB activator -2.
`Cc1ccc(CNc2nc(NCc3ccccc3)nc3ccsc23)c(C)c1` gave MLL AF4-AF9 inh 4, RAD54 inh -2, GSIS activator 196*, DENV2 CPE rescue 3 and RAD52 anneal inh -14.
`Fc1ccccc1-c1nc(-c2ccc(-c3nn[nH]n3)cc2)no1` gave MLL AF4-AF9 inh -7, RAD54 inh -12, GSIS activator -3, DENV2 CPE rescue 20*, RAD52 anneal inh -21 and dFosB activator -15.
For O=C(NC1CCCC1)N1CCCCN2[C@H](CO)[C@@H](c3ccc(-c4cncnc4)cc3)[C@@H]2C1 the results were MLL AF4-AF9 inh -7, RAD54 inh 16, GSIS activator 0, DENV2 CPE rescue 34* and RAD52 anneal inh -9.
CC(C)N(C(=O)[C@H]1C[C@H](CC(=O)NCCCN(C)C)C(=O)N2CCc3c([nH]c4cc(-c5ccco5)ccc34)[C@]12C)C(C)C was read as MLL AF4-AF9 inh 29*, RAD54 inh 16, GSIS activator 16, DENV2 CPE rescue 5, RAD52 anneal inh 49 and dFosB activator -3.
C[C@@H]1CCCCO[C@H](CN(C)C(=O)C2CCCCC2)[C@@H](C)CN([C@H](C)CO)C(=O)c2cc(NC(=O)Nc3ccc(C(F)(F)F)cc3)ccc2O1 was read as MLL AF4-AF9 inh -1, RAD54 inh 1, GSIS activator 8, DENV2 CPE rescue 0 and RAD52 anneal inh -18.
O=C(O)CC(c1ccccc1)N1C(=O)c2ccccc2C1=O (stereo unspecified) was read as GSIS activator -11, DENV2 CPE rescue 40*, RAD52 anneal inh -6 and dFosB activator -1.
Screening CCNc1ccc(C(=O)N/N=C/c2c(C)nn(-c3ccccc3)c2N2CCCC2)cc1[N+](=O)[O-] returned MLL AF4-AF9 inh 3, GSIS activator 46*, DENV2 CPE rescue -4, RAD52 anneal inh -8 and dFosB activator -12.
C[C@@H]1CN([C@@H](C)CO)C(=O)c2cc(NC(=O)Nc3ccc(F)cc3)ccc2O[C@@H]1CN(C)Cc1ccc(Cl)c(Cl)c1 was read as MLL AF4-AF9 inh -4, RAD54 inh -6, GSIS activator -11, DENV2 CPE rescue 4 and RAD52 anneal inh -15.
For O=C(N[C@@H]1C=C[C@H](CC(=O)N2CCc3ccccc3C2)O[C@@H]1CO)C1CC1 the results were MLL AF4-AF9 inh -6, GSIS activator 13, DENV2 CPE rescue -5 and RAD52 anneal inh 1.
`C/C=C/c1ccc([C@H]2[C@@H](CO)N(C(=O)C3CC3)[C@H]2CN(C)C(=O)C2CC2)cc1` gave RAD54 inh 6, GSIS activator 0 and DENV2 CPE rescue 5.
C[C@H](CO)N1C[C@H](C)[C@H](CN(C)S(=O)(=O)c2ccc(Cl)cc2)Oc2c(NS(=O)(=O)c3cccs3)cccc2C1=O was read as MLL AF4-AF9 inh -3, RAD54 inh -19, DENV2 CPE rescue inconclusive and RAD52 anneal inh -171.
CC1(C(=O)NCc2cccs2)Cc2c(-c3cccc(C(F)(F)F)c3)ccnc2O1 (stereo unspecified) was read as MLL AF4-AF9 inh 0, RAD54 inh -1, GSIS activator -3, DENV2 CPE rescue 27* and RAD52 anneal inh -7.
